Over roughly 33,000 sequences, “E-score (-0.5 to 0.5)” has its median near -0.0059; the highest 2% begin near 0.26. The full list was thinned out, with the highest values kept by preference.
Molecular target: T1, Cin5 (UniProt P40917)
T1 sequence: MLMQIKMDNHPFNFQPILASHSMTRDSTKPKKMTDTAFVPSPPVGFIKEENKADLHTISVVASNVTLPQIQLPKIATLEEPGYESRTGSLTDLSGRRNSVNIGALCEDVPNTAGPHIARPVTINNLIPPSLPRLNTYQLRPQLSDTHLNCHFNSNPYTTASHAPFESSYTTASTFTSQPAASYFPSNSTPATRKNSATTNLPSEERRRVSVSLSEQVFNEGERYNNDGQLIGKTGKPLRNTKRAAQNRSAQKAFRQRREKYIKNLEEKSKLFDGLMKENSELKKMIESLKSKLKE
Test: PBM E-score (8-mer binding enrichment) (E-score (-0.5 to 0.5)); higher = stronger / more preferred TF binding
Settings: protein concentration: 100 nM; construct: GST-full length
How it was run: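 Masliner-normalised scans of fluorescent anti-GST signal were the basis for scoring. That signal came from GST-tagged yeast transcription factors applied at about 100-200 nM to double-stranded universal all-10-mer Agilent arrays on fresh or once-stripped slides. Each ungapped eight-base word, pooled with its reverse complement, received an E-score from the Universal PBM Analysis Suite.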

Row | Sequence | PBM E-score
1 | CACGTGGG | -0.172
2 | TAATCGCA | 0.294
3 | ATTATCTA | 0.315
4 | AAATTATT | 0.183
5 | AACGATAT | 0.285
6 | ATTATTAC | 0.305
7 | ATTATTCC | 0.273
8 | ATGATAAG | 0.204
9 | CACCCCCC | -0.498
10 | CTAAGCCA | -0.074
11 | CATCCCGA | 0.0504
12 | GATAGCAA | 0.279
13 | GGAGCTCC | -0.164
14 | GGCTTACA | 0.332
15 | AGTCTTAT | 0.158
16 | GGTAAGTA | -0.00023
17 | CCATTGAG | 0.00119
18 | GCCTAACC | -0.12
19 | TAGTATCA | 0.296
20 | CCCATCGC | 0.0166
21 | AAACCGCG | 0.265
22 | TGATTACA | 0.301
23 | TCGTCGAA | -0.161
24 | AGTAGATC | -0.0135

Row | Sequence | PBM E-score
25 | CTATAATA | 0.114
26 | AATATTGT | 0.28
27 | AATTACAC | 0.0804
28 | AGTATTAC | 0.27
29 | GAGCGGGA | -0.0794
30 | CACATACA | 9e-05
31 | ACGTAACC | 0.262
32 | TATAATCA | 0.342
33 | GATTAATA | 0.348
34 | ACTGTCGG | -0.186
35 | AACAATAC | 0.187
36 | AAATGATG | 0.207
37 | CGGAACGC | 0.0289
38 | GGCCTGGA | -0.317
39 | AATGATAA | 0.227
40 | ATATAAGA | 0.301
41 | CATTACGA | 0.127
42 | TACATACA | 0.238
43 | CGACGAAG | -0.0192
44 | TTAGTAAA | 0.269
45 | GATAATAA | 0.199
46 | CGCGTATC | 0.06
47 | AGGCTTGA | -0.0503
48 | AATGAAAC | 0.169

Row | Sequence | PBM E-score
49 | ACTACGTG | -0.223
50 | AGTAATGA | 0.13
51 | AAGGGTAC | -0.137
52 | AGCGGTAT | 0.158
53 | AACATAAA | 0.0668
54 | AGTATATG | 0.183
55 | TACGCCCA | 0.0142
56 | ACGCCCGA | -0.032
57 | GCATTACA | 0.167
58 | ATATGATA | 0.314
59 | CCGTCATC | -0.075
60 | CCCGAGTA | 0.15
61 | AAATTATC | 0.278
62 | CCGGCGTC | -0.0574
63 | CCTTATCA | 0.0994
64 | CCCCGCGA | 0.05
65 | GGGGTGTA | -0.208
66 | AGTAAGGG | 0.0482
67 | TCACCAGA | -0.144
68 | CTTAGCTC | -0.106
69 | CGACATAG | 0.00383
70 | CAACAATA | 0.155
71 | GCAAAAGC | -0.0287
72 | AAAAGCCC | -0.0247

Row | Sequence | PBM E-score
73 | CTTATACA | 0.0656
74 | ATGACATC | 0.248
75 | AGATACAT | 0.171
76 | ATCCAGAG | 0.161
77 | CCAGTCCC | -0.0959
78 | AACGCGCA | 0.0734
79 | CAAGGGTG | -0.166
80 | AGATAACT | 0.159
81 | ATATACAA | 0.266
82 | GCATATTA | 0.246
83 | ATACTACC | -0.0132
84 | CATTTATC | 0.0882
85 | AAATTACC | 0.123
86 | CTCCACAC | -0.0294
87 | CGATCGCC | 0.0437
88 | GTACGCAA | -0.0571
89 | CCAGCAAG | -0.182
90 | ATAATTTG | 0.208
91 | CAACATAC | 0.125
92 | CACATAAA | 0.183
93 | AACGTAAC | 0.217
94 | AAAAGGGA | -0.1

— the supplement of paper PMC3334620
